Source: the supplement of paper PMC13380429
Values without a mark were called inactive.

Tested on: Vero E6 infected with SARS-CoV-2
Assay: inhibition of SARS-CoV-2 cytopathic effect; higher = more antiviral protection, active = above 15
Conditions: 48 h

Cc1ncc([N+](=O)[O-])n1CC(O)CCl (stereo not given) [ornidazole]
inhibition of SARS-CoV-2 cytopathic effect (1 nM): -2.81% | inhibition of SARS-CoV-2 cytopathic effect (8.33 nM): 0.99% | inhibition of SARS-CoV-2 cytopathic effect (100 nM): 1.14% | inhibition of SARS-CoV-2 cytopathic effect (833.33 nM): -1.29% | inhibition of SARS-CoV-2 cytopathic effect (10000 nM): 1.51%

Cc1nc(-c2ccc(OCC(C)C)c(C#N)c2)sc1C(=O)O [febuxostat]
inhibition of SARS-CoV-2 cytopathic effect (1 nM): -0.9% | inhibition of SARS-CoV-2 cytopathic effect (8.33 nM): -0.46% | inhibition of SARS-CoV-2 cytopathic effect (100 nM): -0.43% | inhibition of SARS-CoV-2 cytopathic effect (833.33 nM): 2.99% | inhibition of SARS-CoV-2 cytopathic effect (10000 nM): 1.58%

C#CCOC(=O)C1=CCCN(C)C1 [arecaidine-propargyl-ester]
inhibition of SARS-CoV-2 cytopathic effect (1 nM): -3.75% | inhibition of SARS-CoV-2 cytopathic effect (8.33 nM): 0.55% | inhibition of SARS-CoV-2 cytopathic effect (100 nM): -0.74% | inhibition of SARS-CoV-2 cytopathic effect (833.33 nM): -1.69% | inhibition of SARS-CoV-2 cytopathic effect (10000 nM): 2.67%

NCCNCCNCCN [trientine]
inhibition of SARS-CoV-2 cytopathic effect (1 nM): -0.43% | inhibition of SARS-CoV-2 cytopathic effect (8.33 nM): 2.23% | inhibition of SARS-CoV-2 cytopathic effect (100 nM): 1.04% | inhibition of SARS-CoV-2 cytopathic effect (833.33 nM): 2.74% | inhibition of SARS-CoV-2 cytopathic effect (10000 nM): -1.84%

CCNC(=O)[C@H]1O[C@@H](n2cnc3c(N)ncnc32)[C@H](O)[C@@H]1O
inhibition of SARS-CoV-2 cytopathic effect (1 nM): 3.12% | inhibition of SARS-CoV-2 cytopathic effect (8.33 nM): 1.83% | inhibition of SARS-CoV-2 cytopathic effect (100 nM): -2.78% | inhibition of SARS-CoV-2 cytopathic effect (833.33 nM): -3.3% | inhibition of SARS-CoV-2 cytopathic effect (10000 nM): -1.61%

CNCCCCOc1ccccc1Cc1ccccc1 [bifemelane]
inhibition of SARS-CoV-2 cytopathic effect (1 nM): -0.64% | inhibition of SARS-CoV-2 cytopathic effect (8.33 nM): 0.99% | inhibition of SARS-CoV-2 cytopathic effect (100 nM): 1.41% | inhibition of SARS-CoV-2 cytopathic effect (833.33 nM): -0.82% | inhibition of SARS-CoV-2 cytopathic effect (10000 nM): -1.85%

CCOC(=O)c1cc(C#N)c(N2CCC(C(=O)NS(=O)(=O)Cc3ccccc3)CC2)nc1C
inhibition of SARS-CoV-2 cytopathic effect (1 nM): 3.08% | inhibition of SARS-CoV-2 cytopathic effect (8.33 nM): 2.38% | inhibition of SARS-CoV-2 cytopathic effect (100 nM): 0.44% | inhibition of SARS-CoV-2 cytopathic effect (833.33 nM): 1.19% | inhibition of SARS-CoV-2 cytopathic effect (10000 nM): -2.86%

CC(=O)NCC(=O)N[C@H](CCC(=O)O)C(=O)O [N-acetylglycyl-D-glutamic-acid]
inhibition of SARS-CoV-2 cytopathic effect (1 nM): 1.3% | inhibition of SARS-CoV-2 cytopathic effect (8.33 nM): -0.41% | inhibition of SARS-CoV-2 cytopathic effect (100 nM): -0.4% | inhibition of SARS-CoV-2 cytopathic effect (833.33 nM): -0.04% | inhibition of SARS-CoV-2 cytopathic effect (10000 nM): 1.12%

O=C(N[C@@H]1Cc2ccccc2N(C[C@@H](O)CO)C1=O)c1cc2cc(Cl)sc2[nH]1
inhibition of SARS-CoV-2 cytopathic effect (1 nM): -0.59% | inhibition of SARS-CoV-2 cytopathic effect (8.33 nM): -0.92% | inhibition of SARS-CoV-2 cytopathic effect (100 nM): -2.86% | inhibition of SARS-CoV-2 cytopathic effect (833.33 nM): -2.28% | inhibition of SARS-CoV-2 cytopathic effect (10000 nM): -3.46%

CN(C(=O)Cc1ccc(Cl)c(Cl)c1)[C@H](CN1CCCC1)c1ccccc1
inhibition of SARS-CoV-2 cytopathic effect (1 nM): 4.62% | inhibition of SARS-CoV-2 cytopathic effect (8.33 nM): 6.47% | inhibition of SARS-CoV-2 cytopathic effect (100 nM): 6.09% | inhibition of SARS-CoV-2 cytopathic effect (833.33 nM): -0.24% | inhibition of SARS-CoV-2 cytopathic effect (10000 nM): 34.8% (active)

CC(=O)N[C@@H](CS)C(=O)O [acetylcysteine]
inhibition of SARS-CoV-2 cytopathic effect (1 nM): 1.87% | inhibition of SARS-CoV-2 cytopathic effect (8.33 nM): 1.77% | inhibition of SARS-CoV-2 cytopathic effect (100 nM): 3.98% | inhibition of SARS-CoV-2 cytopathic effect (833.33 nM): 1.93% | inhibition of SARS-CoV-2 cytopathic effect (10000 nM): 3.74%

CN(C)C/C=C(/c1ccc(Br)cc1)c1cccnc1 [zimelidine]
inhibition of SARS-CoV-2 cytopathic effect (1 nM): 0.58% | inhibition of SARS-CoV-2 cytopathic effect (8.33 nM): 1.8% | inhibition of SARS-CoV-2 cytopathic effect (100 nM): 0.96% | inhibition of SARS-CoV-2 cytopathic effect (833.33 nM): -1% | inhibition of SARS-CoV-2 cytopathic effect (10000 nM): -1.69%

N#Cc1c(O)c2c(-c3ccc(-c4ccccc4O)cc3)csc2[nH]c1=O
inhibition of SARS-CoV-2 cytopathic effect (1 nM): -1.57% | inhibition of SARS-CoV-2 cytopathic effect (8.33 nM): -3.91% | inhibition of SARS-CoV-2 cytopathic effect (100 nM): -1.86% | inhibition of SARS-CoV-2 cytopathic effect (833.33 nM): 0.75% | inhibition of SARS-CoV-2 cytopathic effect (10000 nM): 3.92%

CC/C(=C(\c1ccc(O)cc1)c1ccc(OCCN(C)C)cc1)c1ccccc1 [afimoxifene]
inhibition of SARS-CoV-2 cytopathic effect (1 nM): -2.83% | inhibition of SARS-CoV-2 cytopathic effect (8.33 nM): 1.16% | inhibition of SARS-CoV-2 cytopathic effect (100 nM): 3.76% | inhibition of SARS-CoV-2 cytopathic effect (833.33 nM): -0.54% | inhibition of SARS-CoV-2 cytopathic effect (10000 nM): 40% (active)

COc1ccc(C2CC(c3ccccc3)=NN2c2ccc(S(N)(=O)=O)cc2)cc1 (stereo not given)
inhibition of SARS-CoV-2 cytopathic effect (1 nM): 0.58% | inhibition of SARS-CoV-2 cytopathic effect (8.33 nM): 2.1% | inhibition of SARS-CoV-2 cytopathic effect (100 nM): 1.18% | inhibition of SARS-CoV-2 cytopathic effect (833.33 nM): -2.57% | inhibition of SARS-CoV-2 cytopathic effect (10000 nM): 0.95%

Cc1cc(-c2cc(O)ccc2Cl)cc2nnc(Nc3ccc(OCCN4CCCC4)cc3)nc12
inhibition of SARS-CoV-2 cytopathic effect (1 nM): -1.19% | inhibition of SARS-CoV-2 cytopathic effect (8.33 nM): 1.04% | inhibition of SARS-CoV-2 cytopathic effect (100 nM): 4.54% | inhibition of SARS-CoV-2 cytopathic effect (833.33 nM): -1.25% | inhibition of SARS-CoV-2 cytopathic effect (10000 nM): -21.4%

CCCCCNCC(N)=O [milacemide]
inhibition of SARS-CoV-2 cytopathic effect (1 nM): 1.56% | inhibition of SARS-CoV-2 cytopathic effect (8.33 nM): -1.78% | inhibition of SARS-CoV-2 cytopathic effect (100 nM): 2.01% | inhibition of SARS-CoV-2 cytopathic effect (833.33 nM): 2.58% | inhibition of SARS-CoV-2 cytopathic effect (10000 nM): -0.4%

C[N+]1(C)[C@@H]2CC[C@H]1C[C@@H](OC(=O)C(CO)c1ccccc1)C2 (stereo not given in full) [methylatropine-nitrate]
inhibition of SARS-CoV-2 cytopathic effect (1 nM): 1.74% | inhibition of SARS-CoV-2 cytopathic effect (8.33 nM): 2.06% | inhibition of SARS-CoV-2 cytopathic effect (100 nM): 2.14% | inhibition of SARS-CoV-2 cytopathic effect (833.33 nM): 4.12% | inhibition of SARS-CoV-2 cytopathic effect (10000 nM): 3.88%

O=C(Nc1ccc(Cl)nc1)c1ccc(Cl)cc1
inhibition of SARS-CoV-2 cytopathic effect (1 nM): 0.45% | inhibition of SARS-CoV-2 cytopathic effect (8.33 nM): 1.94% | inhibition of SARS-CoV-2 cytopathic effect (100 nM): 2.79% | inhibition of SARS-CoV-2 cytopathic effect (833.33 nM): 0.19% | inhibition of SARS-CoV-2 cytopathic effect (10000 nM): 0.84%

CC1=C(C(=O)Nc2cc3cn[nH]c3cc2F)C(c2ccc(C(F)(F)F)cc2)CC(=O)N1 (stereo not given)
inhibition of SARS-CoV-2 cytopathic effect (1 nM): 1.8% | inhibition of SARS-CoV-2 cytopathic effect (8.33 nM): -1.07% | inhibition of SARS-CoV-2 cytopathic effect (100 nM): 1.5% | inhibition of SARS-CoV-2 cytopathic effect (833.33 nM): -0.29% | inhibition of SARS-CoV-2 cytopathic effect (10000 nM): -5.1%
